According to PubChem BioAssay (NCI):
This is part of a sample that, as a whole, favours compounds with a hit. Of some 83,000 tested, about 20% had one in any assay.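 Values shown are percent growth following 48 h exposure of cells in 96-well plates to a single concentration of compound; below 10 was considered active.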 Values without a mark were called inactive. The source made the active and inactive calls.

What was measured:
Assay in all cases: NCI-60 one-dose screen, 48 h (100 = growth as untreated, 0 = no growth, -100 = all killed)
Settings in all cases: 10 µM unless noted
NCI-H23 lung = test system: NCI-H23 lung
NCI-H226 lung = test system: NCI-H226 lung
NCI-H322M lung = test system: NCI-H322M lung
HOP-62 NSCLC = test system: HOP-62 NSCLC
NCI-H460 lung = test system: NCI-H460 lung
NCI-H522 lung = test system: NCI-H522 lung
A549/ATCC NSCLC = test system: A549/ATCC NSCLC
COLO 205 colon = test system: COLO 205 colon
DU-145 prostate = test system: DU-145 prostate
K-562 leukemia = test system: K-562 leukemia
MALME-3M melanoma = test system: MALME-3M melanoma
MDA-MB-231 breast = test system: MDA-MB-231 breast
RXF 393 renal = test system: RXF 393 renal
SF-268 CNS = test system: SF-268 CNS
SF-295 CNS = test system: SF-295 CNS
SF-539 CNS = test system: SF-539 CNS
UACC-257 melanoma = test system: UACC-257 melanoma
M14 melanoma = test system: M14 melanoma
HOP-92 NSCLC = test system: HOP-92 NSCLC
786-0 renal = test system: 786-0 renal

Compound | growth (NCI-H23 lung) [%] | growth (NCI-H226 lung) | growth (NCI-H322M lung) [%] | growth (HOP-62 NSCLC) [%] | growth (NCI-H460 lung) [%] | growth (NCI-H522 lung) | growth (A549/ATCC NSCLC) [%] | growth (COLO 205 colon) | growth (DU-145 prostate) | growth (K-562 leukemia) [%] | growth (MALME-3M melanoma) [%] | growth (MDA-MB-231 breast) | growth (RXF 393 renal) | growth (SF-268 CNS) [%] | growth (SF-295 CNS) | growth (SF-539 CNS) | growth (UACC-257 melanoma) [%] | growth (M14 melanoma) | growth (HOP-92 NSCLC) | growth (786-0 renal)
COc1ccc(C(=O)C2C(C#N)C(C#N)C3c4ccccc4C=CN23)cc1 (centres undefined) | 83.3 | 74.7% | 89 | 92.9 | 97.7 | 71.9% | 87.2 | 107% | 103% | 73.1 | 92.1 | 79.2% | 77.9% | 91 | 95.8% | 95.4% | 85.7 | 96.2% |  | 
O=C(C[n+]1cccc2ccccc21)c1ccc(O)c(O)c1 | 78.5 | 62.1% | 93.5 | 102 | 92.6 | 20.9% | 84.4 | 56.4% | 84.8% | 28.5 | 53.9 | 59.1% | 49.6% | 84.7 | 105% | 91.2% | 78.1 | -83.4% (active) |  | 
COc1cc(C2C3=C(COC3=O)N(CCO)c3cc4c(cc32)OCO4)cc(OC)c1OC (centres undefined) | 12.2 | 6.36% (active) | 50.3 | 12.6 |  | -13% (active) | 30.8 | -84.3% (active) | 5.4% (active) |  | 56.3 | -1.03% (active) | -5.54% (active) | 41.3 | 21.4% | -51.6% (active) | 60.8 | -19.6% (active) | 52.1% | 9.85% (active)
O=C(O)c1ccc(NCc2cn(-c3ccc(C(F)(F)F)cc3)nc2-c2ccc(C(=O)O)cc2)cc1 | 107 | 111% | 106 | 101 |  | 93.1% | 106 | 119% | 115% | 105 | 127 | 111% | 112% | 97.8 | 100% | 97% | 109 | 106% | -7.09% (active) | 105%
NS(=O)(=O)c1ccc(CCN2C(=O)C=CC2=O)cc1 | 94.6 | 101% | 97.3 | 97.1 |  | 84.6% | 104 | 123% | 109% |  | 102 | 104% | 111% | 100 | 102% | 101% | 101 | 107% | 108% | 106%
Cn1cc(-c2csc(-c3c[nH]c4ccccc34)n2)c2ccnc(Cl)c21 | 86.9 | 60.5% | 88.9 |  | 74.2 | 52.5% | 59 | 46.7% | 47.2% |  | 139 | 70.1% | 43.5% | 102 | 93.2% | 56.2% | 32.2 | 43.3% | 64% | 59.1%
O=C(NNc1nc2c(F)cccc2n2cccc12)c1cnccn1 | 24.8 | 31.7% | 25.5 |  | 11.6 | 2.24% (active) | 15.7 | -4% (active) | 26.2% |  | 18.3 | 31.7% | 37.5% | 30.6 | 8.17% (active) | -0.386% (active) | 16.2 | 3.21% (active) | 67.4% | 27.4%
C=C(C)[C@@H]1CC[C@]2(C(=O)N3CCN(C)CC3)CC[C@]3(C)[C@H](CC[C@@H]4[C@@]5(C)C/C(=C/c6cccnc6)C(=O)C(C)(C)[C@@H]5CC[C@]43C)[C@@H]12 | 78.5 | 72.7% | 107 |  | 44.3 | 59% | 49.4 | 65% | 74% | 21.9 | 71.4 | 74.9% | 52.2% | 72.7 | 87.3% | 74.5% | 66.6 | 69.5% | 52.8% | 75.7%
O=Cc1ccc(-c2cn3ccnc3c(-c3ccc4ncn(Cc5ccccc5)c4c3)n2)cc1 | 45.5 | 99.5% | 88.8 |  | 62.2 | 74.7% | 103 | 126% | 75.7% |  | 113 | 40.8% | 75% | 72.9 | 76.9% | 68.5% | 122 | 77% | 57% | 53.3%
